# Compound activity: PubChem BioAssay, National Center for Advancing Translational Sciences (NCATS)
# mTORC1 inh = mTORC1 pathway inhibition measured by phospho-rpS6 | Potency, µM (doses to about 38.3 µM), hits mostly inhibitors | Tsc2-/- p53-/- MEF, phospho-rpS6 immunofluorescence/PI, 24 h | hit rate 0.78% among 44,000; also: nearly all actives have a fitted effect of over 50% in size
#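 Compounds act on Tsc2-/-, p53-/- fibroblasts carrying an empty vector for 24 h before fixation and dual staining for phospho-S6 and DNA (propidium iodide). Values are percentages of cells above a rapamycin-defined pS6/PI threshold.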
# OvCa metastasis = blocks SKOV3ip1 adhesion and invasion in omental model. SKOV3ip1-GFP adhesion/invasion on 3D omental model, fluorescence. Potency, µM (series often up to 45.8 µM), actives largely listed as inhibitors. hit rate 0.1% among 46,000. AID 1963576; also: nearly all actives have a fitted effect of over 65% in size
#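 Primary human omental fibroblast/mesothelial 3D culture pre-formed 48 h. SKOV3ip1-GFP cells added with compounds (0.36-46 umol/L), incubated 2 h RT/16 h 37 C, fixed; GFP cells quantified at 488/509 nm.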
# PMP22 txn = modulates PMP22 transcription in S16 Schwann cells | S16 Pmp22-F2sN Schwann cells, FLuc/NLuc coincidence luminescence, 24 h | hit rate 2% among 43,000 | AID 1508649 | Potency, µM (doses to about 57.5 µM), actives largely listed as inhibitors; active = clear falling dose curves in both reporters; inconclusive = both reporters move, but less clearly or upward; inactive = either reporter flat; the % is the NLuc reporter signal
#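 Schwann cells carrying the coincidence reporter were exposed to library compounds for 24 h at 37C, then lysed and read for FLuc and, after quenching, NLuc luminescence on a CCD imager.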
# p53null 39C tox = kills p53 null cells at the nonpermissive temperature | H1299 p53-null (neo) cells, 39C, ATPlite viability, 24 h | Potency, µM (top dose mostly 46.1 µM), actives largely listed as cytotoxic | hit rate 0.97% among 55,000 | AID 904; also: nearly all actives have a fitted effect of over 50% in size
#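 Following overnight plating at 37C (600 cells/well), H1299-neo or H1299-p53A138V cells are dosed up to 46 uM. Incubation lasts 24 hr at 39C before ATP detection.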
# S16 F2sN tox = S16 Schwann cell cytotoxicity. AID 1508642. Potency, µM (doses to about 57.5 µM), usual class: cytotoxic. hit rate 0.48% among 43,000. S16 Pmp22-F2sN Schwann cells viability, CellTiter-Glo, 24 h; also: nearly all actives have a fitted effect of over 65% in size
#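 Rat S16 Schwann reporter line, 24 h treatment with library compounds delivered at 23 nL per well. Cell viability by CellTiter-Glo luminescence.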
# p53null 32C tox = p53 null cell cytotoxicity, permissive temperature; H1299-neo p53 null cells, ATP luminescence, 24 h, 32C; Potency, µM (series often up to 46.1 µM), usual class: cytotoxic; hit rate 0.62% among 55,000; also: nearly all actives have a fitted effect of over 55% in size
#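 ATP-content luminescence in p53-null H1299-neo cells after 24 h compound exposure (up to 46 uM) at 32C permissive temperature; 0% and 100% killing set by DMSO and 100 uM tamoxifen; Hill-equation AC50.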
# NLuc saturating = counter-screen for PMP22 expression modulators: NanoLuc inhibition, saturating substrate; shares compounds with PMP22 txn; Secreted NLuc enzyme (filtered S16 cell medium), Nano-Glo luminescence; Potency, µM (titrated, usually from 57.5 µM), actives largely listed as inhibitors; hit rate 4% among 690; AID 1508638
# NLuc Km ctr = inhibits NanoLuc under Km conditions, PMP22 counter-screen. Potency, µM (series often up to 57.5 µM), actives largely listed as inhibitors. shares compounds with PMP22 txn. AID 1508639. hit rate 5% among 690. secreted NLuc enzyme, coelenterazine luminescence, Km conditions
# FLuc ctr PMP22 = inhibits firefly luciferase, PMP22 counter-screen | purified P. pyralis FLuc, luminescence, 10 min | Potency, µM (top dose mostly 57.5 µM), actives largely listed as inhibitors | AID 1508640 | 690 tested, under 10 active | shares compounds with PMP22 txn
# Target sequence (P08659 whole entry, looked up): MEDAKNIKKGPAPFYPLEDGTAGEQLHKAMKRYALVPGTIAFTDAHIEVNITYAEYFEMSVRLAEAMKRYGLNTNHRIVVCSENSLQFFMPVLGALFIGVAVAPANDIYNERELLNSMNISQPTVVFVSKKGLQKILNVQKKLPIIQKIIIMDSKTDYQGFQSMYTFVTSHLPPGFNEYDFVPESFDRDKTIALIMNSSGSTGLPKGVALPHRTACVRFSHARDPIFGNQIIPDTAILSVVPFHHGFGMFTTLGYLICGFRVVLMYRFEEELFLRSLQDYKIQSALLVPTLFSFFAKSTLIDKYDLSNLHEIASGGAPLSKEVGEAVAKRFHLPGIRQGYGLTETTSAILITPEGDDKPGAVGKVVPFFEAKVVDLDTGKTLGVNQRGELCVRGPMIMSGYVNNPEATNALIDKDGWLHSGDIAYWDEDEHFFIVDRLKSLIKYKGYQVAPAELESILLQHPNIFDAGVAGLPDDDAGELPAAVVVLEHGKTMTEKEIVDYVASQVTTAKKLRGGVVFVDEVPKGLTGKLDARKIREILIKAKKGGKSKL
# S16 viab conf = confirmation of cytotoxicity in S16 Pmp22-F2sN Schwann cells (luciferase reporters placed in the Pmp22 gene) | shares compounds with PMP22 txn | S16 Schwann cells viability, CellTiter-Glo ATP luminescence, 24 h | Potency, µM (doses to about 57.5 µM), hits mostly cytotoxic | hit rate 7% among 690 | AID 1508641
# PMP22 txn cnf = PMP22 transcription modulation, confirmatory; shares compounds with PMP22 txn; Potency, µM (series often up to 57.5 µM), actives largely listed as inhibitors; S16 Schwann cells Pmp22-F2sN, dual luciferase, 24 h; hit rate 22% among 690; active = clear falling dose curves in both reporters; inconclusive = both reporters move, but less clearly or upward; inactive = either reporter flat; the % is the FLuc reporter signal
# PMP22 HiBiT cnf = rat PMP22 protein level modulation, confirmatory; 95 tested, under 10 active; AID 1508647; Potency, µM (top dose mostly 27.9 µM), usual class: inhibitors; shares compounds with PMP22 txn; S16 Schwann cells Pmp22-HiBiT, luminescence, 48 h
# A number is an active result; 0 = inactive; ? = inconclusive; - = no result shown. Compounds with a hit are over-represented: about 3.1% of the library has one in this group of screens. Unless noted, calls follow the shape of the dose curve; as a rule, active = well fitted curve in the direction sought with a large enough effect; inconclusive = small, poorly fitted or top-dose-only effect, or another doubt; inactive = no such curve, though single readings can be large; an effect the other way counts as inactive or inconclusive.
SMILES,mTORC1 inh,OvCa metastasis,PMP22 txn,p53null 39C tox,S16 F2sN tox,p53null 32C tox,NLuc saturating,NLuc Km ctr,FLuc ctr PMP22,S16 viab conf,PMP22 txn cnf,others
CCOCCCNC(=O)c1ccc(-n2c(-c3ccccc3)cc3c2CCC(C)C3)cc1 (configuration not stated),?,0,17.9µM,?,0,0,0,0,0,0,?,PMP22 HiBiT cnf=0
COc1ccccc1Nc1nn2c(=O)c3ccc(C(=O)NCCC4=CCCCC4)cc3nc2s1,?,0,3µM,4µM,?,?,?,?,?,6.9µM,5.8µM,
O=C(Nc1ccc(F)cc1Cl)C1CCN(c2ncnc3c2nc2n3CCCCC2)CC1,0,0,17µM,0,0,0,0,0,0,0,?,
COc1cc(F)c(F)c(Nc2ccc(I)cc2F)c1NS(=O)(=O)C1(C[C@H](O)CO)CC1,-,0,-,-,-,-,-,-,-,-,-,
CCOC(=O)c1ccc(N2C(=O)c3n[nH]c(C)c3C2c2ccc(CC)cc2)cc1 (configuration not stated),0,0,0,0,0,0,-,-,-,-,-,
O=C(Cn1ncc2c([nH]c3ccccc32)c1=O)Nc1cccc(C(F)(F)F)c1,0,0,20µM,0,0,0,0,0,0,0,0,
CC[C@@H]([C@H](C)O)n1ncn(-c2ccc(N3CCN(c4ccc(OCC5CO[C@@](Cn6cncn6)(c6ccc(F)cc6F)C5)cc4)CC3)cc2)c1=O (some centres not stated),-,0,-,-,-,-,-,-,-,-,-,
CCCCCOc1ccc(/C=C/C(=O)Nc2sc(C)c(C)c2C(=O)OCC)cc1OC,0,0,7.13µM,0,0,0,0,0,0,0,0,
COc1ccc(-n2nc3c(N4CCCC(C(=O)NCCc5ccccc5C)C4)nnc(C)c3c2C)cc1 (configuration not stated),0,0,17.9µM,0,?,0,?,0,0,?,?,
